Among all 1,600 compounds or so, about 20 (1%) showed an effect of 50% or more. Shown is part of a subset that was picked to be rich in strong results.
System: T1, E. coli pLC1021 (luc-trpAt trans-translation reporter)
T1 construct: pLC1021 luc-trpAt reporter strain
Design: species or system Escherichia coli pLC1021; luc-trpAt non-stop luciferase reporter; luminescence rises when trans-translation is inhibited; normalized to KKL-35 and DMSO
Settings: reporter signal, KKL-35 = 100%; rise means trans-translation inhibition; 2 h, 20 µM
How it was run: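 Cells carrying the non-stop luc-trpAt reporter were exposed to 20 µM compound for 2 h at room temperature, then Bright-Glo was added and luminescence read at 560 nm after 10 min. Signals were normalised per plate to DMSO and 20 µM KKL-35 wells. Hits: activity one SD above the median; ≥2 biological repeats averaged.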

Row | SMILES | % activation [%]
1 | O=C(NCc1ccco1)N1CCN(Cc2ccc(Cl)s2)CC1 [KKL-1727] | 3
2 | CC(C)(C)c1cc(Cl)c(O)c(NC(=S)NC(=O)c2cccc3ccccc23)c1 [KKL-0905] | 0
3 | CCCCc1ccc(C(=O)Nc2nccc3ccccc23)nc1 [KKL-1763] | 50
4 | COc1ccc(C(C)(C)C)cc1N=C(S)Nc1ccc(Cl)c(Cl)c1 [KKL-1535] | 0
5 | O=C(Oc1c(Cl)cc(Cl)c2cccnc12)c1ccccc1[N+](=O)[O-] [KKL-1418] | 90
6 | COC(=O)c1cccc(NC(=S)NC[C@H]2C[C@@H]3CCN2C[C@@H]3c2cc(-c3ccc4ccccc4c3)nn2C)c1 [KKL-1596] | 71
7 | CCOC(=O)Cc1csc(NC(=O)c2c(O)c3ccccc3n(CCC(C)C)c2=O)n1 [KKL-1615] | 75
8 | N#Cc1cc(Oc2ccc(OCc3ccccc3)cc2)c([N+](=O)[O-])cc1C#N [KKL-0738] | 5
9 | FC(F)(F)c1nnc2ccc(Sc3nnc(-c4ccco4)o3)nn12 [KKL-1754] | 1
10 | CC(=O)NC(=S)NNC(=O)c1ccc(-c2ccccc2)cc1 [KKL-0063] | 99
11 | Cc1ccc(-n2cc(CNC(C)c3csc(C)n3)c(-c3cccc(C)c3)n2)cc1 (stereo not drawn) [KKL-0500] | 0
12 | Cc1sc2nc(C(C)C)n(C3CCN(C(=O)c4ccncc4)CC3)c(=O)c2c1C [KKL-0464] | 14
13 | CCOC(=O)COc1ccc(C(=O)Nc2ccc(F)cc2)cc1 [KKL-0783] | 0
14 | O=C(Oc1c(Cl)cc(Cl)c2cccnc12)c1ccco1 [KKL-1639] | 0
15 | CCC(C)c1ccc(O)c(NC(=S)NC(=O)c2cncc(Br)c2)c1 (stereo not drawn) [KKL-0711] | 3
16 | N#Cc1cccc(-c2ccc(NCC3CCC(CN(C(=O)O)c4cccnn4)CC3)nc2)c1 (stereo not drawn) [KKL-1855] | 0
17 | Brc1cncc(-c2cc(NCCCn3ccnc3)nc(-c3ccccc3)n2)c1 [KKL-1784] | 0
18 | O=C(NCCCn1ccnc1)c1cccnc1Nc1cccc(C(F)(F)F)c1 [KKL-0554] | 15
19 | CC(C)(C)c1cc(Cl)ccc1OCCCCn1ccnc1 [KKL-1305] | 5
20 | Clc1nnc(N2CCCC2)c2ccccc12 [KKL-1738] | 0
21 | Cc1ccc(C(=O)Oc2ccc(Cl)c3cccnc23)cc1[N+](=O)[O-] [KKL-1383] | 0
22 | COC(=O)[C@@H]1Cc2c([nH]c3ccccc23)[C@H]2C[C@H](NCc3cccnc3)C[C@@H](c3ccc(C(F)(F)F)cc3)N21 [KKL-1613] | 0
23 | COc1cc(CN(CCCn2ccnc2)Cc2ccc(C)s2)cc2c1OCO2 [KKL-0341] | 9
24 | CCC(OC(C)=O)c1ccc(OC(C)=O)c(OC)c1 (stereo not drawn) [KKL-0758] | 7

Source: publication PMC12548414
